# Screening data as filed in PubChem BioAssay.
# SARS PLP yeast – SARS-CoV PLP inhibition in yeast. Potency, µM (series often up to 32.9 µM), without a hit: at the highest dose activity, positive = growth rescue, usual class: activators. AID 485353. S. cerevisiae expressing SARS-CoV PLpro, growth rescue. actives 0.19% (n = 330,000); calls by dose curve; further: potency means the concentration at half of the fitted maximal effect; 0% is about no effect; nearly all actives have a fitted effect of over 55% in size
# AMA1-RON2 inh – inhibitors of Plasmodium falciparum AMA1-RON2 interaction. AlphaScreen AMA1-biotinylated RON2 peptide binding. Potency, µM (top dose mostly 58.2 µM), inactives show top-dose activity change, negative = inhibition, hits mostly inhibitors. actives 0.2% (n = 360,000). AID 720542;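 further: potency means the concentration at half of the fitted maximal effect; 0% = vehicle wells and -100% = peptide control; nearly all actives have a fitted effect of over 45% in size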
#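 AMA1 (3D7) with his tag at 25 nM final met compounds first, then biotinylated RON2 peptide at 25 nM; detection used donor plus acceptor beads, 10 µg/mL apiece, read by AlphaScreen after 30 min at room temperature.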
# AmpC inh detg – inhibitors of E. coli AmpC beta-lactamase with detergent; actives 0.041% (n = 370,000); P00811; AmpC hydrolysis of nitrocefin, absorbance 480 nm, 0.01% Triton; Potency, µM (series often up to 114 µM), without a hit: at the highest dose activity change, negative = inhibition, hits mostly inhibitors;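 further: potency means the concentration at half of the fitted maximal effect; 0% = no-compound wells and -100% = no-enzyme wells; nearly all actives have a fitted effect of over 25% in size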
# Target sequence (P00811 whole entry, looked up): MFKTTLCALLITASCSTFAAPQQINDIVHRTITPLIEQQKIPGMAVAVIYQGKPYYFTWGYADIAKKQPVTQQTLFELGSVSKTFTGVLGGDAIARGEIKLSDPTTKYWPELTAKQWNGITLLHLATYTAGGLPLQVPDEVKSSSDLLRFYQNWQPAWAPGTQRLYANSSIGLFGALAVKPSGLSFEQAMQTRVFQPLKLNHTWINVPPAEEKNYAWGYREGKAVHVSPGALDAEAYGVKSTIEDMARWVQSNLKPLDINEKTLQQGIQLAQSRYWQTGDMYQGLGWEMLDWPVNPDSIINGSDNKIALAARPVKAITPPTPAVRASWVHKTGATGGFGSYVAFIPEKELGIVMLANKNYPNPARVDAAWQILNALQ
#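 20 mM phosphate pH 7.0 + 0.01% (detergent screen) or 0.0001% Triton X-100; 5.3 nM AmpC reagent; cpd preinc 15 min RT; nitrocefin (800 uM stock) to start; A480 q20 s × 4 min; Activity was normalised to no-enzyme and no-compound control wells.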
# Shiga inhibitor – inhibitors of Shiga toxin in Vero cells; Vero cells, Shiga toxin protein synthesis inhibition reporter; inhibition, % at 38.7 µM; actives 9.2% (n = 290,000); in the data active means inhibition mostly above about 28%, no sharp cut-off; inactive means mostly below about 43%; further: 0% is about no effect
# Cycloheximide cs – affects cycloheximide protein synthesis inhibition readout, counter-screen. cell reporter, cycloheximide protein synthesis inhibition counterscreen. actives 12% (n = 300,000). max response, %; in the data active means max response mostly above about 13%, no sharp cut-off; inactive means mostly below about 14%; further: read at 38.3 µM for the half of the compounds with a filed dose; 0% is about no effect
# AmpC no deterg – AmpC beta-lactamase inhibition without detergent; P00811; AmpC nitrocefin hydrolysis, absorbance 480 nm, 0.0001% Triton; Potency, µM (doses to about 57.1 µM), for inactives: at the highest dose activity change, negative = inhibition, actives largely listed as inhibitors; actives 0.52% (n = 330,000);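 further: potency means the concentration at half of the fitted maximal effect; plate controls were no compound for no effect and no enzyme for full effect; nearly all actives have a fitted effect of over 20% in size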
#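 AmpC (5.3 nM in the dispensed reagent) in 20 mM phosphate pH 7.0 with 0.01% (detergent screen) or 0.0001% Triton X-100 was preincubated with compounds for 15 min at room temperature. Nitrocefin was then added from an 800 uM solution, and hydrolysis was followed at 480 nm.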
# Active calls of the source: *; ? = inconclusive; nt = not tested or not shown; + = active, no number; [ ] = remark or other dose. Many of the other results were omitted from the sample, so hits are more common in it than they were. Unless noted, the call rests on the fitted dose curve; in most records, active means well fitted curve in the direction sought with a large enough effect; inconclusive means small, poorly fitted or top-dose-only effect, or another doubt; inactive means no such curve, though single readings can be large; an effect the other way counts as inactive or inconclusive.
SMILES,SARS PLP yeast,AMA1-RON2 inh,AmpC inh detg,Shiga inhibitor,Cycloheximide cs,AmpC no deterg
Cc1ccc(S(=O)(=O)N(Cc2ccc(F)cc2)C(=O)N2CCN(C)CC2)cc1,0%,6%,-15%,nt,nt,-14%
COc1cccc2c1O/C(=N\O)C(C(=O)Nc1ccc(C)cc1)C2 (stereo not given),-3%,-6%,2%,22,13*,-25%
CN(C)c1ccc(/C=N/Nc2cccc(C(=O)O)c2)cc1,2%,-5%,2%,198*,68*,-26%
COc1cc(NC(=O)C2Cc3ccccc3CN2S(C)(=O)=O)cc(OC)c1 (stereo not given),-1%,11%,-15%,-4,2,-14%
CCOC(=O)c1cc(C(=O)OCC)c2cccc(C)n2c1=O,1%,31%,?,-17,-3,-15%
CCc1ccc(CCC(=O)Nc2ccccc2C(=O)O)o1,-3%,-7%,0%,75*,40*,-25%
Cc1cc(NC(=O)COC(=O)c2ccc(Cl)cc2)no1,nt,29%,nt,nt,nt,nt
O=C(CSCc1ccc([N+](=O)[O-])cc1)N/N=C/c1cccnc1,1%,20%,1%,-5,-2,-20%
Cc1c(Cl)cccc1NC(CC(=O)c1ccccc1)C(=O)O (stereo not given),-17%,9%,4%,150*,70*,-13%
CCOc1ccccc1NC(=O)CCc1c(C)nn(-c2ccc(N3CCCCC3)nn2)c1C,-5%,-10%,2%,7,11,88%
Cn1cccc1/C=N/NC(=O)c1sc2ccccc2c1Cl,-3%,-26%,4%,66,40*,-36%
O=C(NCc1cccs1)c1noc2c1CCCCC2,4%,5%,1%,54*,23*,-19%
Cc1ccc(C(=O)Nc2ccnc(-c3cccnc3)n2)cc1,-3%,7%,-11%,45,36*,-7%
CCc1nnc(NC(=O)OCc2ccccc2)s1,-10%,-2%,-1%,60*,20*,-16%
COc1ccc(CN(C(=O)Cn2nnc(-c3ccc(C)o3)n2)C(C(=O)NCC2CCCO2)c2ccco2)cc1 (stereo not given),-2%,-20%,-4%,0,17*,-6%
O=C(CN1c2cccc3cccc(c23)S1(=O)=O)NCc1ccc2c(c1)OCO2,5%,0%,?,19,-3,-48%
OCC1=C[C@@H](O)[C@@H]2C=CO[C@@H](OC3O[C@H](CO)[C@@H](O)[C@H](O)[C@H]3O)[C@H]12 (stereo not given in full),nt,nt,nt,-6,-4,nt
CC(=O)c1cccc(-c2ccnc3c2CC(C(=O)Nc2ccc(Cl)cc2)O3)c1 (stereo not given),nt,-3%,nt,nt,nt,nt
CCCC(=O)Nc1ccc(N2CCOCC2)cc1,-1%,0%,2%,2,9,-9%
O=C(O)/C(=C/c1ccco1)NC(=O)c1ccc(Br)o1,-1%,-3%,-16%,-59,-3,-43%
CC1CCCCN1c1nnc(NC(=O)c2cc(-c3ccc(Br)cc3)on2)s1 (stereo not given),2%,109%,?,-3,-1,40µM*
O=C(NCC1CCCN(C(=O)c2cccc(C(F)(F)F)c2)C1)c1ccc(F)cc1 (stereo not given),-6%,-8%,-10%,11,16*,30%
NC(N)=NS(=O)(=O)c1ccc(NC(=S)NC(=O)/C=C/c2ccc(F)cc2)cc1,11%,-1%,-1%,-13,-3,-18%
COc1ccc(C(=O)/C=C/c2cn(CC(O)CN3CCc4ccccc43)c3ccccc23)cc1OC (stereo not given),nt,nt,-2%,nt,nt,nt
Cc1cc2n(n1)SC(Nc1ccc(F)c(Cl)c1)N2 (stereo not given),-49%,71%,-14%,+,32*,-29%
COc1ccc(C(=O)C(OC(=O)c2ccccc2)c2ccccc2)cc1 (stereo not given),-12%,-6%,2%,104*,49*,9%
COc1ccc(-n2ncc3c(NCCN4CCOCC4)ncnc32)cc1,-8%,-7%,?,47*,34*,-14%
O=C(Cn1ncc2c(=O)oc3ccccc3c21)NCCCN1CCCC1=O,-10%,0%,-9%,-3,-2,-16%
CSc1nc(-c2ccc(N(C)C)cc2)c(C#N)c(=O)n1C,-1%,37%,0%,42*,25*,-2%
CC(=O)Nc1cccc(C(=O)/C=C/c2ccc(/C=C/C(=O)c3cccc(NC(C)=O)c3)cc2)c1,-4%,nt,-1%,45,35*,-15%
